{
  "source": "PubChem BioAssay (NCATS)",
  "key": {"[1]": {"molecular_target": "Thyroid hormone receptor beta (Homo sapiens) (UniProt P10828)", "sequence (P10828 whole entry, looked up)": "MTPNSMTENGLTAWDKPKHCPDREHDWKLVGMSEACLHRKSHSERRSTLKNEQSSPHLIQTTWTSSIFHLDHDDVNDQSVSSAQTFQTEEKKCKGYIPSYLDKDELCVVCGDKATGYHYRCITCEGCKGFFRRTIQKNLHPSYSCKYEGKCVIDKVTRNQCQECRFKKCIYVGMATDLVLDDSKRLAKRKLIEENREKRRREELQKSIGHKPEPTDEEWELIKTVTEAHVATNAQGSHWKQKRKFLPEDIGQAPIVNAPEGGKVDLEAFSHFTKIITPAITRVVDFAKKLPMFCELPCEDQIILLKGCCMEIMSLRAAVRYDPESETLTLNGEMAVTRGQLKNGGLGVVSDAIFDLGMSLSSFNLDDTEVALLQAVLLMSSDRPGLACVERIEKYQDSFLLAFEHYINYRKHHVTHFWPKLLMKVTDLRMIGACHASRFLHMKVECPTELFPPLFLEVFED", "assay": "qHTS assay for small molecule agonists of thyroid hormone receptor beta signaling (AID 588545; calls by dose curve; note: potency is the fitted concentration of half-maximal effect)", "settings": "TR-UAS-bla GripTite HEK 293, beta-lactamase ratio, agonist mode, 18 h; series mostly up to 76.7 µM", "method_in_brief": "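TR-UAS-bla-GripTite HEK 293 cells in medium with 2% charcoal/dextran FBS, 0.1 mM NEAA and 1 mM sodium pyruvate were treated with titrated compounds for 18 hrs at 37 C. Beta-lactamase reporter was read with CCF4 dye (ex 405, em 460/530 nm); EC50 from Hill fits.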"}, "[2]": {"assay": "Cell Viability - Hek293 (AID 427;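 active = compounds whose dose-response curve shows a full or clear partial loss of cell viability, called from curve shape rather than a numeric limit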;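 note: potency is the fitted concentration of half-maximal effect; cells exposed to compound for 40 hours at 37 °C before reading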)", "settings": "qHTS", "method_in_brief": "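AC50 values derive from Hill-modelled concentration-response of ATP-based luminescence, normalized between DMSO-only and 100 uM tamoxifen controls. Cells were exposed in complete culture medium for 40 hr at 37 °C before detection.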"}, "[3]": {"assay": "Cell Viability - MRC5 (AID 434; calls by dose curve;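 note: potency is the fitted concentration of half-maximal effect; potency reflects cytotoxicity seen as loss of intracellular ATP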)", "settings": "MRC5 lung fibroblast viability, qHTS", "method_in_brief": "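MRC5 normal human lung fibroblasts (1500/well) were treated with compounds for 40 hr at 37 °C in complete medium, and viable cells were measured as intracellular ATP by CellTiter-Glo luminescence. AC50 came from Hill fits, normalized to DMSO and 100 uM tamoxifen.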"}, "[4]": {"molecular_target": "Mitogen-activated protein kinase 10 (Mus musculus) (UniProt Q61831)", "assay": "JNK3 AlphaScreen Assay (AID 530; active = well fitted curve in either direction with a large enough effect, not every such curve was filed as active;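 note: signal reports phosphorylation of biotinylated GST-cJun 1-79 at Ser73 with 10 µM ATP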)", "settings": "JNK3 lysate, c-Jun phosphorylation; series mostly up to 57.1 µM", "method_in_brief": "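Inhibitors reduce antibody binding to phosphorylated biotin-cJun, lowering AlphaScreen luminescence. Lysates from HepG2 cells pre-activated by IL-1beta plus TNF-alpha supplied JNK3; compounds were titrated.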"}, "[5]": {"assay": "Cellular Toxicity (caspase-3) HepG2 (AID 654);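 note: cells exposed to compound for 16 hours before reading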", "settings": "HepG2 caspase-3 activation, luminescence, 0% = DMSO only, 100% = tamoxifen; series mostly up to 92.2 µM", "method_in_brief": "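Cells plated 5 hr at 37 °C, compound added, incubated 16 hr at 37 °C. Caspase-Glo 3/7 reagent followed, 20 min at room temperature, then luminescence read. Activation scored as signal increase; AC50 from Hill fit.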"}, "[6]": {"assay": "MultiTox-Fluor Cytotoxicity Assay - LYMP1-001 - Live Cells (AID 947)", "settings": "LYMP1-001 lymphoblastoid cells, live-cell protease fluorescence viability; series mostly up to 92.2 µM"}, "[7]": {"assay": "MultiTox-Fluor Cytotoxicity Assay - LYMP1-002 - Dead Cells (AID 960); note: nearly all actives have a fitted effect of over 60% in size", "settings": "LYMP1-002 lymphoblastoid cells, dead-cell protease fluorescence; series mostly up to 46.1 µM", "method_in_brief": "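LYMP1-002 cells 2500/well; 5 hr 37 C pre-incubation; compound 16 hr 37 C; MultiTox-Fluor reagent 60 min RT; dead-cell fluor Ex/Em 485/520. Norm. to DMSO (0%) vs 15 uM tetraoctylammonium bromide (100%); Hill AC50.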"}, "[8]": {"assay": "Cell Viability - LYMP2-004 (AID 966); note: nearly all actives have a fitted effect of over 65% in size", "settings": "LYMP2-004 lymphoblastoid cell viability, qHTS; series mostly up to 92.2 µM", "method_in_brief": "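Cells seeded 2500/well, rested 5 hr at 37 C, dosed across a concentration series, incubated 24 hr at 37 C, then CellTiter-Glo added for 30 min at room temperature and luminescence read. Hill fitting gave AC50.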"}, "[9]": {"assay": "Cell Viability - LYMP2-005 (AID 967)", "settings": "LYMP2-005 lymphoblastoid cell viability; series mostly up to 92.2 µM", "method_in_brief": "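Steps: seed 2500 LYMP2-005 cells/well, incubate 5 h at 37 C, add compound, incubate 24 h at 37 C, add CellTiter-Glo, wait 30 min at RT, read luminescence. Concentration-response data fitted to Hill equation for AC50.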"}, "[10]": {"assay": "Cell Viability - LYMP2-025 (AID 976)", "settings": "LYMP2-025 lymphoblastoid cell viability; series mostly up to 92.2 µM", "method_in_brief": "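Seed 2500 LYMP2-025 cells/well; 5 hr at 37 C; add compound; 24 hr at 37 C; add CellTiter-Glo; 30 min RT; read luminescence. AC50 from Hill-modelled concentration-response.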"}, "[11]": {"assay": "Cell Viability - LYMP2-016 (AID 984); note: nearly all actives have a fitted effect of over 55% in size", "settings": "LYMP2-016 lymphoblastoid cell viability, qHTS; series mostly up to 92.2 µM", "method_in_brief": "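qHTS, 1536-well: 2500 LYMP2-016 cells/well, 5 hr 37 C, compound added, 24 hr 37 C, CellTiter-Glo 30 min RT, luminescence. Tetraoctylammonium bromide positive control. AC50 via Hill fit.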"}, "[12]": {"assay": "Cell Viability - LYMP2-018 (AID 985);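 note: compound exposure lasted 24 hr at 37 °C; nearly all actives have a fitted effect of over 50% in size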", "settings": "LYMP2-018 lymphoblastoid cells, viability (qHTS); series mostly up to 92.2 µM", "method_in_brief": "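Luminescent ATP signal (CellTiter-Glo, read after 30 min at room temperature) reports viable cells after 24 hr compound treatment at 37 C. Concentration-response data were fitted to the standard Hill equation for AC50.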"}, "[13]": {"assay": "Cell Viability - LYMP2-022 (AID 987); note: nearly all actives have a fitted effect of over 55% in size", "settings": "LYMP2-022 lymphoblastoid cell viability; series mostly up to 92.2 µM", "method_in_brief": "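qHTS: human lymphoblastoid cells 2500/well; 5 hr 37 C; cpd added; 24 hr 37 C; CellTiter-Glo, 30 min RT; luminescence. AC50 via Hill fit; tetraoctylammonium bromide positive ctrl.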"}, "[14]": {"assay": "Cell Viability - LYMP2-024 (AID 988); note: nearly all actives have a fitted effect of over 60% in size", "settings": "LYMP2-024 lymphoblastoid cell viability; series mostly up to 92.2 µM", "method_in_brief": "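Steps: seed 2500 cells/well, 5 hr 37 C; add compound, 24 hr 37 C; add CellTiter-Glo, 30 min room temperature; read luminescence. AC50 derived by Hill modelling of concentration-dependent ATP loss.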"}, "[15]": {"assay": "Cell Viability - LYMP1-002 - Assay at 24 hr (AID 993)", "settings": "LYMP1-002 lymphoblastoid cells viability; series mostly up to 92.2 µM", "method_in_brief": "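Cells plated 2500/well, 5 hr 37 C; compounds added, 24 hr 37 C; CellTiter-Glo added, 30 min RT; luminescence read. Tetraoctylammonium bromide positive control. Hill-equation AC50.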"}, "[16]": {"molecular_target": "Peroxisome proliferator-activated receptor gamma (Homo sapiens) (UniProt P37231)", "sequence (P37231 whole entry, looked up)": "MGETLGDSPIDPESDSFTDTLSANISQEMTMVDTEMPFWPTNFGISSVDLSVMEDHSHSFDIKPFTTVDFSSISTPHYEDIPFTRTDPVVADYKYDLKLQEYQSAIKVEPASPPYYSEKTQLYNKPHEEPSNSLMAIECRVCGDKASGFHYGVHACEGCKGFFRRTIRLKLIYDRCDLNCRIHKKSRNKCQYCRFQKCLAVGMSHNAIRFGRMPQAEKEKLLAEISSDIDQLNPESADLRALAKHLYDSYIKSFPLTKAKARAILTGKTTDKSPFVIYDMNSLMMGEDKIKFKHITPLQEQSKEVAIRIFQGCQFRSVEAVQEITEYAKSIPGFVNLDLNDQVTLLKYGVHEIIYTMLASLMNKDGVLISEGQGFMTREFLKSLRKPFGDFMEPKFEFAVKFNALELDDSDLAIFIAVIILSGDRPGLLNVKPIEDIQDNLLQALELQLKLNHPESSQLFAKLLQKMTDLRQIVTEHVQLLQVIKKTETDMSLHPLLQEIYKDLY", "assay": "qHTS assay for small molecule agonists of peroxisome proliferator-activated receptor gamma signaling (AID 588536; active = well fitted curve in the direction sought with a large enough effect in the signal ratio, with a control signal flat, not every such curve was filed as active; the % refers to the signal ratio)", "settings": "HEK293 PPARg-UAS-bla, beta-lactamase ratio, 16 h, percent of rosiglitazone response, DMSO as zero; series mostly up to 76.7 µM", "method_in_brief": "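HEK293 UAS-bla reporter line, 1% charcoal/dextran FBS; titration, 16 h, 37 C; CCF4 loading 2 h RT; fluorescence 460/530 nm. Normalized to rosiglitazone 2 uM = 100%, DMSO = 0%.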"}, "[17]": {"assay": "qHTS assay for small molecule agonists of retinoid X receptor alpha signaling (AID 588544)", "settings": "HEK293T RXRa-UAS-bla, beta-lactamase reporter, 18 h; 530 nm emission"}, "[18]": {"assay": "qHTS assay for small molecule antagonists of retinoid X receptor alpha signaling (AID 588546);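 note: cells stimulated with 9-cis-retinoic acid as agonist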", "settings": "HEK293T RXRa-UAS-bla, beta-lactamase ratio, antagonist mode; measured here: W530 green channel, cytotoxicity proxy", "method_in_brief": "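Beta-lactamase reporter inhibition, read as CCF4 fluorescence ratio (ex 405, em 460/530 nm) after 2 h at RT. HEK293T UAS-bla cells, 2500/well, were stimulated with 9-cis-RA at 500 or 100 nM final alongside test compound for 18 h at 37 C.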"}, "[19]": {"molecular_target": "Tumor necrosis factor (Homo sapiens) (UniProt P01375)", "sequence (P01375 whole entry, looked up)": "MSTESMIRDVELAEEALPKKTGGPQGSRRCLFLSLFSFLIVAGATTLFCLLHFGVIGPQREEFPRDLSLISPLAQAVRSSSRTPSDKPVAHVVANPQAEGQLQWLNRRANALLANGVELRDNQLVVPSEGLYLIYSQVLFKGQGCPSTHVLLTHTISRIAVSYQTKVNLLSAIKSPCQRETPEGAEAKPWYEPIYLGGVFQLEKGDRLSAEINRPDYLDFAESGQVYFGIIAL", "assay": "qHTS assay to identify small molecules that stimulate Tumor Necrosis Factor-alpha (TNF-alpha) secretion (AID 651757; active = well fitted curve in the direction sought with a large enough effect in the signal ratio; the % refers to the signal ratio)", "settings": "Human cells, HTRF 665/615 ratio; series mostly up to 92.2 µM", "method_in_brief": "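Read-out is HTRF, a TR-FRET sandwich of cryptate- and XL665-labeled anti-TNF-alpha antibodies detecting cytokine secreted by THP-1 cells. Cells had been incubated with test compounds at 37 C for 17 hrs beforehand.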"}, "[20]": {"molecular_target": "Thyroid hormone receptor beta (Homo sapiens) (UniProt P10828)", "assay": "qHTS assay for small molecule antagonists of thyroid hormone receptor beta signaling (AID 588547; active = well fitted inhibition curve with a large enough effect in the signal ratio, with a control signal flat, not every such curve was filed as active; the % refers to the signal ratio)", "settings": "TR-UAS-bla HEK293, beta-lactamase ratio, antagonist mode, 18 h", "method_in_brief": "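TR-UAS-bla GripTite HEK293 cells in 2% charcoal/dextran FBS medium were preincubated 4 h at 37 C, given compound (0.59 nM to 92 uM) plus 0.4 nM T3 (final) for 18 h, then CCF4 for 2 h at RT; Hill fit gave IC50.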"}},
  "note": "Inconclusive results are not listed. Entries that show only a call come without a potency. Activity calls are given as the source filed them. Unless noted, calls come from the whole dose curve; as a rule, active = well fitted curve in the direction sought with a large enough effect; inconclusive = small, poorly fitted or top-dose-only effect, or another doubt; inactive = no such curve, though single readings can be large; an effect the other way counts as inactive or inconclusive.",
  "data": [
    {"smiles": "c1ccc2c(c1)ccc1cc3c(ccc4ccccc43)cc12", "values": [
      {"measurement": "Potency", "setting": "[1]", "value": "39.8 µM (active)"}
    ]},
    {"smiles": "O=[N+]([O-])c1ccc(O)c([N+](=O)[O-])c1", "values": [
      {"measurement": "Potency", "setting": "[2]", "value": "> 92 µM (inactive)"},
      {"measurement": "Potency", "setting": "[3]", "value": "> 92 µM (inactive)"},
      {"measurement": "Potency", "setting": "[4]", "value": "inactive"},
      {"measurement": "outcome", "setting": "[5]", "value": "inactive"},
      {"measurement": "outcome", "setting": "[6]", "value": "inactive"},
      {"measurement": "Potency", "setting": "[7]", "value": "inactive"},
      {"measurement": "Potency", "setting": "[8]", "value": "inactive"},
      {"measurement": "Potency", "setting": "[9]", "value": "inactive"},
      {"measurement": "Potency", "setting": "[10]", "value": "inactive"},
      {"measurement": "Potency", "setting": "[11]", "value": "inactive"},
      {"measurement": "Potency", "setting": "[12]", "value": "inactive"},
      {"measurement": "Potency", "setting": "[13]", "value": "inactive"},
      {"measurement": "Potency", "setting": "[14]", "value": "inactive"},
      {"measurement": "Potency", "setting": "[15]", "value": "inactive"},
      {"measurement": "outcome", "setting": "[16]", "value": "inactive"},
      {"measurement": "max response", "setting": "[17]", "value": -6.65, "unit": "%"},
      {"measurement": "max response", "setting": "[18]", "value": -0.361, "unit": "%"},
      {"measurement": "outcome", "setting": "[19]", "value": "inactive"}
    ]},
    {"smiles": "S=c1[nH]c2ccccc2[nH]1", "values": [
      {"measurement": "Potency", "setting": "[2]", "value": "> 92 µM (inactive)"},
      {"measurement": "Potency", "setting": "[3]", "value": "> 92 µM (inactive)"},
      {"measurement": "Potency", "setting": "[4]", "value": "inactive"},
      {"measurement": "outcome", "setting": "[5]", "value": "inactive"},
      {"measurement": "Potency", "setting": "[7]", "value": "inactive"},
      {"measurement": "Potency", "setting": "[8]", "value": "inactive"},
      {"measurement": "Potency", "setting": "[9]", "value": "inactive"},
      {"measurement": "Potency", "setting": "[10]", "value": "inactive"},
      {"measurement": "Potency", "setting": "[11]", "value": "inactive"},
      {"measurement": "Potency", "setting": "[12]", "value": "inactive"},
      {"measurement": "Potency", "setting": "[13]", "value": "inactive"},
      {"measurement": "Potency", "setting": "[14]", "value": "inactive"},
      {"measurement": "Potency", "setting": "[15]", "value": "inactive"},
      {"measurement": "outcome", "setting": "[16]", "value": "inactive"},
      {"measurement": "max response", "setting": "[17]", "value": 8.12, "unit": "%"},
      {"measurement": "Potency", "setting": "[1]", "value": "inactive"},
      {"measurement": "max response", "setting": "[18]", "value": -17.8, "unit": "%"},
      {"measurement": "activity change % (negative = inhibition)", "setting": "[20]", "value": "-0.89% (inactive)"}
    ]}
  ]
}
